In article PMC7826789 (International Journal of Molecular Sciences, 2021):

Experiments:
Conditions in all cases: Compound Concentration (nM):1000
[1] = tested on: ABL1(Q252H)-phosphorylated
[2] = tested on: ABL1(T315I)-nonphosphorylated
[3] = tested on: ABL1(T315I)-phosphorylated
[4] = tested on: ABL1(Y253F)-phosphorylated
ABL1-nonphosphorylated = tested on: ABL1-nonphosphorylated
ABL1-phosphorylated = tested on: ABL1-phosphorylated
ABL2 = tested on: ABL2
ACVR1B = tested on: ACVR1B
ACVR1 = tested on: ACVR1
ACVR2A = tested on: ACVR2A
ACVR2B = tested on: ACVR2B
ACVRL1 = tested on: ACVRL1
ADCK3 = tested on: T1, ADCK3
T1 construct: gene CABC1

ADCK4 = tested on: ADCK4
AKT1 = tested on: AKT1
AKT2 = tested on: AKT2
AKT3 = tested on: AKT3
ALK(C1156Y) = tested on: ALK(C1156Y)
ALK(L1196M) = tested on: ALK(L1196M)
ALK = tested on: ALK
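Note: KINOMEscan scanMAX binding as percent activity remaining versus control; lower means stronger binding.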

Row | SMILES | Percent Control [1] [%] | Percent Control [2] [%] | Percent Control [3] [%] | Percent Control [4] [%] | Percent Control (ABL1-nonphosphorylated) [%] | Percent Control (ABL1-phosphorylated) [%] | Percent Control (ABL2) [%] | Percent Control (ACVR1B) [%] | Percent Control (ACVR1) [%] | Percent Control (ACVR2A) [%] | Percent Control (ACVR2B) [%] | Percent Control (ACVRL1) [%] | Percent Control (ADCK3) [%] | Percent Control (ADCK4) [%] | Percent Control (AKT1) [%] | Percent Control (AKT2) [%] | Percent Control (AKT3) [%] | Percent Control (ALK(C1156Y)) [%] | Percent Control (ALK(L1196M)) [%] | Percent Control (ALK) [%]
1 | COc1cc(C=NNc2ncnc3c2cnn3-c2ccccc2)ccc1O [GW513184X] | 13 | 37 | 35 | 26 | 31 | 23 | 55 | 53 | 22 | 68 | 82 | 67 | 95 | 0 | 100 | 100 | 100 | 100 | 100 | 100
2 | COC(=O)Nc1nc2ccc(Oc3ccc(NC(=O)Nc4cc(C(F)(F)F)ccc4F)cc3)cc2s1.Cl [GW693917A] | 32 | 5.1 | 6.7 | 15 | 3.1 | 13 | 2.6 | 100 | 89 | 100 | 100 | 65 | 100 | 75 | 84 | 100 | 100 | 89 | 87 | 100
3 | Cl.O=C(Nc1ccc(Oc2ccc3[nH]c(NC(=O)c4ccco4)nc3c2)cc1)Nc1cc(C(F)(F)F)ccc1F [GW683134A] | 58 | 6.2 | 9.2 | 17 | 7.9 | 21 | 3.2 | 82 | 100 | 100 | 100 | 76 | 100 | 100 | 100 | 100 | 100 | 92 | 92 | 88
4 | CCS(=O)(=O)c1ccc(OC)c(Nc2ncc(-c3cccc(OC)c3)o2)c1 [GW580509X] | 3.2 | 100 | 97 | 8 | 16 | 9.4 | 26 | 100 | 27 | 100 | 100 | 50 | 100 | 100 | 100 | 100 | 100 | 87 | 100 | 100
5 | CN1CCN(C(=O)c2ccc(NC(=O)Nc3ccc(N(C)c4ccnc(Nc5ccc(CS(C)(=O)=O)cc5)n4)cc3)cc2)CC1.Cl [GW830263A] | 30 | 0 | 21 | 20 | 9 | 30 | 44 | 77 | 28 | 78 | 94 | 79 | 100 | 47 | 100 | 100 | 100 | 64 | 83 | 76
6 | COc1ccc2cc(-c3c(-c4ccncc4)nc(-c4ccc(S(C)(=O)=O)cc4C)n3C)ccc2c1 [SB-633825] | 83 | 53 | 54 | 86 | 66 | 75 | 62 | 19 | 60 | 100 | 84 | 100 | 100 | 80 | 100 | 94 | 100 | 70 | 73 | 58
7 | C/C(Nc1ccc(S(N)(=O)=O)cc1)=C1/C(=O)Nc2ccccc21 [GW335962X] | 96 | 100 | 86 | 89 | 88 | 82 | 100 | 100 | 100 | 100 | 100 | 78 | 100 | 100 | 81 | 94 | 88 | 54 | 60 | 54
8 | Cl.O=C(O[C@H]1CN[C@H](C#Cc2cc3ncnc(Nc4ccc5c(cnn5Cc5ccccc5)c4)c3s2)C1)N1CCOCC1 [GSK200398A] | 80 | 100 | 100 | 78 | 84 | 76 | 100 | 100 | 100 | 100 | 100 | 82 | 100 | 100 | 92 | 100 | 100 | 94 | 88 | 100
9 | Cc1cc(O)cc(C)c1/C=C/c1cncc(C(N)=O)c1 [GW435821X] | 13 | 100 | 85 | 8.8 | 25 | 14 | 47 | 89 | 7.3 | 14 | 7.1 | 2.6 | 100 | 100 | 96 | 100 | 100 | 96 | 88 | 100
10 | Cl.c1ccc(Cc2nc3ccc(Nc4ncnc5ccccc45)cc3[nH]2)cc1 [GR269666A] | 100 | 100 | 100 | 100 | 96 | 100 | 100 | 100 | 100 | 100 | 100 | 89 | 100 | 100 | 93 | 100 | 100 | 95 | 100 | 99
11 | NS(=O)(=O)c1ccc(N/N=C2\C(=O)Nc3ccc(C(=O)NCc4ccncc4)cc32)cc1 [GW300657X] | 72 | 97 | 98 | 82 | 79 | 77 | 100 | 100 | 100 | 100 | 100 | 100 | 87 | 100 | 82 | 100 | 100 | 83 | 82 | 77
12 | COc1cc2ncn(-c3cc(O[C@H](C)c4ccccc4Cl)c(C(N)=O)s3)c2cc1OC [GSK237701A] | 76 | 51 | 39 | 83 | 59 | 81 | 73 | 100 | 100 | 100 | 100 | 100 | 100 | 83 | 100 | 88 | 100 | 100 | 94 | 79
13 | COc1cccc(-n2ncc3c(N/N=C/c4ccncc4)ncnc32)c1 [GW784752X] | 1.7 | 59 | 27 | 1.6 | 7 | 1.8 | 54 | 54 | 5.4 | 81 | 81 | 3.7 | 100 | 31 | 100 | 100 | 100 | 95 | 91 | 87
14 | CCc1ccc(Oc2nccc(-c3c(-c4ccc(F)cc4)ncn3C3CCNCC3)n2)cc1 [SB-242719] | 79 | 93 | 100 | 71 | 74 | 62 | 100 | 83 | 78 | 100 | 100 | 97 | 100 | 100 | 88 | 100 | 100 | 100 | 98 | 96
15 | O=C1Nc2ccc(C(=O)c3ccco3)cc2C1=Cc1cc(Cl)c(O)c(Cl)c1 [GW406108X] | 88 | 96 | 78 | 83 | 87 | 76 | 100 | 100 | 89 | 92 | 86 | 100 | 90 | 99 | 100 | 100 | 100 | 76 | 86 | 89
16 | COc1ccc2[nH]c3c4[nH]c5ccc(OC)cc5c4c4c(c3c2c1)C(=O)NC4=O [GW296115X] | 36 | 44 | 94 | 53 | 58 | 57 | 82 | 100 | 77 | 58 | 44 | 100 | 100 | 75 | 72 | 84 | 98 | 25 | 70 | 55
17 | CCS(=O)(=O)c1ccc(OC)c(Nc2ncc(-c3cccc(F)c3)o2)c1 [GW621970X] | 4.9 | 100 | 91 | 7.1 | 20 | 9.9 | 33 | 100 | 18 | 100 | 100 | 49 | 100 | 100 | 100 | 100 | 100 | 88 | 97 | 73
18 | NS(=O)(=O)c1ccc(N/N=C2\C(=O)Nc3ccc(-c4cnco4)cc32)cc1 [GW276655] | 70 | 67 | 70 | 69 | 84 | 74 | 98 | 100 | 66 | 90 | 100 | 100 | 100 | 100 | 84 | 65 | 100 | 97 | 100 | 83
19 | Cl.O=S1CCN(Cc2ccc(-c3ccc4ncnc(Nc5ccc(OCc6ccccc6)c(F)c5)c4c3)o2)CC1 [GW576924A] | 100 | 100 | 100 | 100 | 100 | 89 | 100 | 100 | 100 | 100 | 100 | 94 | 100 | 100 | 100 | 100 | 100 | 100 | 100 | 100
20 | COc1cccc(-c2c[nH]c3c(N/N=C/c4ccncc4)ncnc23)c1 [GW814408X] | 1.1 | 50 | 48 | 0.5 | 1.2 | 0.3 | 11 | 42 | 17 | 75 | 71 | 59 | 100 | 36 | 100 | 100 | 100 | 97 | 99 | 100
